Screening data deposited in PubChem BioAssay by several laboratories.
LMP1 NFkB inh = EBV LMP1-driven NF-kappaB luciferase reporter inhibitors, primary screen, cell-based, luminescence, single point. LMP1-induced NF-kappaB luciferase reporter cells. inhibition, % at 12.5 µM. hit rate 0.69% among 350,000. AID 504558, 2011; in the data active = inhibition above about 41%
MITF TRPM1 inh = inhibitors of MITF-dependent TRPM1 promoter reporter, primary screen, cell-based, SK-MEL-5, single point, luciferase. SK-MEL-5 TRPM1 promoter luciferase, 24 h. hit rate 0.83% among 330,000. inhibition, % at 12.5 µM;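 active = mean inhibition across replicates of 60% or more, whatever share of single replicates reaches that level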
TROY NFkB inh = inhibitors of TROY-driven NF-kB signaling, primary screen, Q293 LMP1-TROYcd cells, NF-kB luciferase, uHTS. hit rate 0.98% among 360,000. Q293 LMP1-TROYcd NF-kB luciferase reporter, 4 h. inhibition, % at 10 µM;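 active = compounds whose plate-normalised and pattern-corrected inhibition of the luciferase reporter signal at the single screening dose is 50% or more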
Shn3 3UTR inh = reduction of Shn3 3'UTR firefly luciferase signal, primary screen, Schnurri-3 inhibitor project, cell-based, Clone20 osteoblasts, set 2; Clone20 osteoblast Shn3 3'UTR firefly luciferase, 24 h; AID 588674, 2011; inhibition, % at 12.5 µM; hit rate 0.52% among 360,000;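 active = mean inhibition of at least 75% with every replicate also reaching 75%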
Peg3 promoter = Peg3 promoter-driven luciferase inhibitors, primary screen, cell-based, HeLa, luciferase luminescence; HeLa PEG-Prom luciferase reporter, overnight; inhibition, % at 20 µM; hit rate 1.7% among 360,000;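 active = inhibition of at least 50% at 20 µM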
TWEAK-Fn14 inh = inhibitors of TWEAK-Fn14 signaling, primary screen, luciferase reporter cells, uHTS; TWEAK-stimulated Fn14 reporter cells, luciferase luminescence, 8 h; hit rate 2% among 360,000; inhibition, % at 10 µM; in the data active = inhibition above about 50%
Hits are given with their value; - = inactive; ? = inconclusive; . = not tested or not shown. An excerpt weighted towards active compounds, which were near 4.1% of everything screened.

SMILES | LMP1 NFkB inh | MITF TRPM1 inh | TROY NFkB inh | Shn3 3UTR inh | Peg3 promoter | TWEAK-Fn14 inh
COc1cc(NS(=O)(=O)c2ccc(C)cc2)c2ncccc2c1 | - | 74 | - | 95 | 68 | 107
N#CC1=C(SCC(=O)Nc2ccc(C(=O)O)cc2)NC(=O)CC1c1ccco1 (stereo unspecified) | - | - | - | - | - | 97.9
CCN(C(=S)Nc1cccc2ccccc12)c1ccccc1 | - | . | - | - | - | 83
NNc1ccc(Cl)nn1 | - | - | - | . | - | -
COc1cccc(C(=O)Nc2nc(-c3ccc(S(=O)(=O)N4CCOCC4)cc3)cs2)c1 | - | - | 64 | - | 68 | 70
OCc1nc2ccccc2n1Cc1ccc(Cl)cc1 | - | - | - | - | - | -
CCN(CC)c1ccc(/C=C/c2cccc[n+]2C)c(OC)c1 | - | 68.1 | - | 89.1 | - | -
O=C(Nc1ccc(/C=C/c2nc3ccccc3o2)cc1)c1c(F)cccc1F | - | - | 59 | - | - | -
COc1ccc(C(=O)c2no[n+]([O-])c2C(=O)c2ccc(OC)cc2)cc1 | - | - | - | - | 66 | -
CCOC(=O)Cn1c(=NC(=O)c2ccc([N+](=O)[O-])s2)sc2ccccc21 | - | 73 | - | - | - | -
OC(CNCC1CCCO1)Cn1c2ccc(Cl)cc2c2cc(Cl)ccc21 (stereo unspecified) | - | - | - | - | 106 | -
CN1CCN(S(=O)(=O)c2cccc(C(=O)N(Cc3ccccc3)c3ccccc3)c2)CC1 | - | - | - | - | - | -
CC1(C)Cc2c(cnn2-c2ccc(F)cc2)C(NC(=O)C2=CC(=O)CC(C)(C)O2)C1 (stereo unspecified) | - | . | - | - | - | -
CO/N=C/CC(=O)c1cnc(-c2ccccc2)s1 | - | - | - | - | - | -
CC(=O)/C(=N/Nc1ccc(C)cc1)Sc1nnc(CCc2ccccc2)n1-c1ccccc1 | - | - | - | - | - | -
CN(C)c1ccnc2c[cH-]cc12.[Fe].c1ccc(-[c-]2[c-](-c3ccccc3)[c-](-c3ccccc3)[c-](-c3ccccc3)[c-]2-c2ccccc2)cc1 (stereo unspecified) | - | - | - | - | 96 | -
O=C1CCCCCN1C(=O)c1ccccc1 | - | - | - | - | - | -
Cc1ccc(C(=O)NC(=S)NNC(=O)CCN2CCOCC2)cc1 | - | - | - | - | - | -
COCCNc1nc(NCc2cccc(OC)c2OC)c2sccc2n1 | . | . | - | - | - | -
CN(C)c1ccc(C=Nc2ccccc2C(N)=O)cc1 | - | - | - | - | 63 | -
CN(C)CCNc1ncnc2c1ncn2[C@H]1CN(Cc2ccco2)C[C@@H](CO)O1 | . | . | - | - | - | -
CCCCC(=O)NC(c1ccco1)c1cc(Cl)c2cccnc2c1O (stereo unspecified) | - | - | - | - | - | -
Cc1ccc(S(=O)(=O)N2c3ccccc3-c3c(ssc3=S)C2(C)C)cc1 | 58 | - | - | - | - | -
CCc1cccc2c1Sc1ccccc1CC2N1CCNCC1 (stereo unspecified) | - | 81 | - | - | 111 | -
Cc1cc(=O)[nH]c(N/N=C/c2c[nH]c3ccccc23)n1 | - | - | - | - | - | -
SMILES | LMP1 NFkB inh | MITF TRPM1 inh | TROY NFkB inh | Shn3 3UTR inh | Peg3 promoter | TWEAK-Fn14 inh
O=C(c1ccccc1F)N1CCN(c2ccc([N+](=O)[O-])c(NCc3cccnc3)c2)CC1 | . | . | - | - | - | 72
O=C1CSC(=S)N1Cc1ccccc1 | 42 | . | - | - | - | -
O=C1NC(=O)C(c2ccccc2[N+](=O)[O-])=C1Nc1ccc(O)c(Cl)c1 | - | - | - | - | - | -
CCCCCCCn1ccc(=N)cc1 | 93 | - | - | - | - | -
CCOc1ccc(/C=N/NC(=O)c2[nH]ncc2Br)c(O)c1 | - | - | - | - | - | 76
CNC(=S)N1N=C2c3ccccc3CCC2C1c1ccccc1Cl (stereo unspecified) | - | - | - | - | - | -
Cc1nc(Nc2ccc(Cl)cc2Cl)sc1C(=O)Nc1ccccc1 | - | - | - | - | - | -
Cc1ccc(C(=O)Nc2nnc(COc3ccccc3)s2)cc1 | - | - | - | - | - | -
CNc1nn(-c2cccc(Cl)c2)nc1N | - | - | - | - | - | -
O=C1c2cccc3c([N+](=O)[O-])ccc(c23)C(=O)N1c1nccs1 | 49 | ? | - | - | 94 | -
Oc1c(CN2CCOCC2)cc(CN2CCOCC2)c(O)c1O | - | - | - | - | - | 52.2
CC(C)Oc1ccc(F)cc1-c1cc(C(=O)NCc2ccc(C(F)(F)F)cc2)[nH]n1 | . | . | - | - | - | -
Cc1ccc(C=C2C=C(c3ccccc3)OC2=O)cc1 | - | . | - | - | - | -
CNC(=S)N(CCc1c(C)[nH]c2ccc(OC)cc12)Cc1ccco1 | - | - | - | - | - | -
COc1ccc(S(=O)(=O)Nc2ccccc2-c2nnn(CC(=O)Nc3ccccc3OC)n2)cc1 | - | - | - | - | - | -
Cc1cccc(NC(=O)NC(C)CCc2ccccc2)c1 (stereo unspecified) | - | - | - | - | - | -
Cc1sc2ncnc(N3CCC(C(=O)Nc4ccc(S(N)(=O)=O)cc4)CC3)c2c1C | - | - | - | - | - | -
COc1ccc(C2C(O)C(c3c[nH]c4ccccc34)=NN2C(=O)CCl)cc1 (stereo unspecified) | - | 98 | - | 96 | 117 | 94
CC(C)Oc1cc(F)ccc1-c1cc(C(=O)Nc2cccc(C(F)(F)F)c2)[nH]n1 | . | . | 55 | - | - | 70
O=C1NC(Cc2ccc(O)cc2)c2nc3cc(F)ccc3c(=O)n2-c2cc3ccccc3cc21 (stereo unspecified) | - | . | - | - | - | -
CCN1C(=O)C(CC(=O)Nc2ccc(Cl)cc2)N(NC(=O)c2ccncc2)C1=S (stereo unspecified) | . | . | - | - | - | -
CC(=O)N(C1=C(N)C(=O)c2ccccc2C1=O)c1ccccc1 | - | 65.3 | - | - | - | -
O=C(Oc1c(CN2CCOCC2)cc(Cl)c2cccnc12)c1ccccc1Br | - | 70.4 | - | . | - | -
COc1ccc(-c2cc3nc(CCl)[nH]c(=O)c3s2)cc1 | 49 | - | - | - | - | 63
CC(C)Cc1nc2oc3c(NCC4CCCO4)ncnc3c2c2c1CCC2 (stereo unspecified) | - | - | - | - | 61 | 54
